Test results published in PubChem BioAssay.
Values without a mark were called inactive. Activity calls are given as the source filed them. No rule for the calls is given here.

Target: L-lactate dehydrogenase (Plasmodium falciparum (isolate CDC / Honduras)) (UniProt Q27743)
Sequence (Q27743 whole entry, looked up): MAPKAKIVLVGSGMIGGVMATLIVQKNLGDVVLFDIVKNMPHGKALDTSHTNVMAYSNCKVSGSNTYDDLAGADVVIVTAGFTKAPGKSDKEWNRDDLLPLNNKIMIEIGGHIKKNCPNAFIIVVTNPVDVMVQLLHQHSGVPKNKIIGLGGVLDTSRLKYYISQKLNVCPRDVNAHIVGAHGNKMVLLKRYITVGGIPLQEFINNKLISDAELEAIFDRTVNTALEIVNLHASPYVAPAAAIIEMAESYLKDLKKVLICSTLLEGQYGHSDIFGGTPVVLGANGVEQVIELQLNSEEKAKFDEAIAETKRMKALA
Assay: PfLDH activity inhibition – cell lysate, 3D7 strain, counter-screen for P. falciparum growth inhibition project (AID 2304);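 also: 0% = vehicle and 100% = reference inhibitor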
Conditions: P. falciparum 3D7 crude extract, LDH APAD/NBT absorbance; at 2 µM; hits give high values
With `CCc1c(CCNCCCCCCNCCc2ccc(Br)cc2)ccc(O)c1O` the inhibition was -1%.
`O=C(c1cc(-c2cccs2)[nH]n1)N1CCN(S(=O)(=O)c2ccc(Cl)cc2)CC1` gave an inhibition of 3%.
`Nc1nc(N)c2c(ccc3c2ccn3Cc2ccc(Cl)cc2)n1` gave an inhibition of 0%.
Work on `CC[C@@H]([C@@H](Cc1cc2ccccc2s1)C(=O)N[C@@H](CCCCNC(=O)OCc1ccccc1)C(=O)Nc1ccccn1)N(O)C=O` yielded an inhibition of 6%.
In the case of `CCc1cc(C(=O)c2cccc(C)c2)c(NC(=O)CN2CCN(C(=O)c3ccco3)CC2)s1`, the inhibition is reported as -5%.
Compound `NC(=O)CCC(NC(=O)CNC(=O)Nc1cccc(C(F)(F)F)c1)C(=O)O` (stereo not given) has an inhibition of 4%.
For `CCOC(=O)N/N=C/[C@H](CCc1ccccc1)NC(=O)[C@H](CC(C)C)NC(=O)c1cc2cccc(OC)c2o1`, the inhibition was 2%.
With `NC(N)=NN=Cc1c2ccccc2c(Cl)c2c(Cl)cccc12` the inhibition was -3%.
With `NC1=NC(c2ccccc2)(c2ccccc2)C(=O)N1CC=Cc1ccccc1` the inhibition was -3%.
Work on `Cc1cccc(CNc2nc(C)cc(N[C@@H](Cc3ccccc3)C(=O)NC3CCCC3)n2)c1` yielded an inhibition of -3%.
For `O=C(Nc1cccc(-c2ccc(-c3nc4ccccc4[nH]3)cc2)c1)Nc1ccc(F)c(F)c1F`, the inhibition was 5%.
`O=C(Nc1ccccc1)N(Cc1cccc(-c2cccc(CNCCc3ccccc3)c2)c1)C1CCN(Cc2ccccc2)CC1` gave an inhibition of 1%.
Compound `COc1ccc(CCN(Cc2cccs2)C(=O)c2cc3sccc3n2C)cc1OC` has an inhibition of 1%.
Work on `CN(C)c1ccc(-c2ccc(C(=O)NC3CCN(Cc4ccc5c(c4)OCCO5)CC3)s2)cc1` yielded an inhibition of -2%.
Work on `Clc1ccc(CNc2ccnc(NCc3cccnc3N3CCCC3)n2)c(Cl)c1` yielded an inhibition of -5%.
Compound `CN1CCC(N2CCN(Cc3cccc(-c4ccc(-c5nc6ccccc6[nH]5)cc4)c3)CC2)CC1` has an inhibition of -7%.
`CCCCCn1c(Sc2ccc(C#N)c([N+](=O)[O-])c2)nnc1-c1cc(OC)cc(OC)c1` showed an inhibition of 1%.
In the case of `CCN(CC)C(=O)c1cccc(/C=C/c2ccc(-c3c(C)[nH]c(C)c(Cl)c3=O)cc2)c1`, the inhibition is reported as 6%.
`O=C(NC1CC1)c1cnc(N2CCC(c3ccccc3)CC2)c(Cl)c1` gave an inhibition of 0%.
With `COc1ccc2nccc([C@@H](O)CN3CCC(NCc4cc5cccc(O)c5c(=O)[nH]4)CC3)c2c1` the inhibition was 3%.
Work on `Cc1nc(C)c(CC(=O)Nc2ccc(-c3cccc(-c4nc5ccc(C(F)(F)F)cc5[nH]4)c3)cc2)s1` yielded an inhibition of 1%.
In the case of `COc1ccc(N2CCN(c3nc(Nc4ccc(NC(C)=O)cc4)nc(N4CCCC4)n3)CC2)cc1`, the inhibition is reported as -2%.
In the case of `Cc1csc(-c2nc(NCCc3c(C)noc3C)ncc2-c2ccsc2)n1`, the inhibition is reported as -4%.
Work on `CCOC(=O)c1cc(Cl)ccc1OCCCON1C(N)=NC(N)=NC1(C)C` yielded an inhibition of 3%.
Compound `CN(C)CCOc1cc(NC(=O)Nc2ccc(Cl)cc2C(F)(F)F)ccc1I` has an inhibition of 5%.
`CC(O)C1CCCCN1C(=O)c1cccc(-c2ccc(-c3nc4ccc(C(F)(F)F)cc4[nH]3)cc2)c1` (stereo not given) showed an inhibition of 0%.
`Cc1cc(NC(=O)NCCN2CCC(NS(=O)(=O)c3ccc(Br)cc3)C2)c2ccccc2n1` (stereo not given) gave an inhibition of 0%.
With `CN1CCN(CC(=O)Nc2cccc(-c3ccc(-c4nc5ccc(C(F)(F)F)cc5[nH]4)s3)c2)CC1` the inhibition was 1%.
Work on `O=C(NC1CCN(c2ccnc(Nc3ccc(F)cc3)n2)C1)c1cc2ccccc2s1` (stereo not given) yielded an inhibition of -8%.
In the case of `CC(CN)OCn1cnc2c(N)ncnc21` (stereo not given), the inhibition is reported as 4%.
`COc1ccc(Nc2nccc(N3CCC(NC(=O)c4cccc(C#N)c4)C3)n2)cc1` (stereo not given) showed an inhibition of -3%.
For `CCc1cn2c3c(cc(C(=O)N[C@@H](Cc4ccccc4)[C@H](O)CN[C@@H](C)CC)cc13)N(C)S(=O)(=O)CC2`, the inhibition was -2%.
`COc1ccccc1-c1nc2nc(N)nc(N)c2nc1-c1ccccc1OC` showed an inhibition of 1%.
Compound `COc1cc(NC(=O)CCCCCCCCN2CCN(C)CC2)c2ncccc2c1` has an inhibition of -1%.
For `CN(Cc1cccc(O)c1)C1CCN(c2cc(NC(=O)c3ccc(F)cc3)ccn2)C1` (stereo not given), the inhibition was 5%.
Compound `O=C(Nc1ccc(OC(F)(F)F)cc1)Nc1ccc([N+](=O)[O-])cc1` has an inhibition of 3%.
Work on `CC(C)CNCc1ccc(-c2ccccc2CNC2CCN(Cc3ccccc3)CC2)cc1` yielded an inhibition of -3%.
With `CN1CCN(CCCN(Cc2ccc(-c3cccc(CNCc4ccc5c(c4)OCO5)c3)cc2)C(=O)NCCc2ccccc2)CC1` the inhibition was 3%.
With `COc1cc2cc(Cc3cnc(N)nc3N)ccc2c(OC)c1OC` the inhibition was 7%.
For `Cc1cc(N2CCC(NS(=O)(=O)c3ccc(F)cc3)CC2)nc(Nc2cccc(C#N)c2)n1`, the inhibition was -4%.

Test system: not listed separately
Assay: inhibition of 3D7 malaria parasite growth – strain 3D7 (AID 2306);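 also: 0% = DMSO wells and 100% = chloroquine plus artemisinin control wells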
Conditions: P. falciparum 3D7 erythrocytic growth, LDH absorbance, 72 h; at 2 µM; hits give high values
In the case of `CCc1c(CCNCCCCCCNCCc2ccc(Br)cc2)ccc(O)c1O`, the growth inhibition is reported as 95% (active).
With `O=C(c1cc(-c2cccs2)[nH]n1)N1CCN(S(=O)(=O)c2ccc(Cl)cc2)CC1` the growth inhibition was 96% (active).
With `Nc1nc(N)c2c(ccc3c2ccn3Cc2ccc(Cl)cc2)n1` the growth inhibition was 100% (active).
For `CC[C@@H]([C@@H](Cc1cc2ccccc2s1)C(=O)N[C@@H](CCCCNC(=O)OCc1ccccc1)C(=O)Nc1ccccn1)N(O)C=O`, the growth inhibition was 96% (active).
With `CCc1cc(C(=O)c2cccc(C)c2)c(NC(=O)CN2CCN(C(=O)c3ccco3)CC2)s1` the growth inhibition was 91% (active).
With `NC(=O)CCC(NC(=O)CNC(=O)Nc1cccc(C(F)(F)F)c1)C(=O)O` (stereo not given) the growth inhibition was 97% (active).
With `CCOC(=O)N/N=C/[C@H](CCc1ccccc1)NC(=O)[C@H](CC(C)C)NC(=O)c1cc2cccc(OC)c2o1` the growth inhibition was 84% (active).
For `NC(N)=NN=Cc1c2ccccc2c(Cl)c2c(Cl)cccc12`, the growth inhibition was 91% (active).
With `NC1=NC(c2ccccc2)(c2ccccc2)C(=O)N1CC=Cc1ccccc1` the growth inhibition was 98% (active).
For `Cc1cccc(CNc2nc(C)cc(N[C@@H](Cc3ccccc3)C(=O)NC3CCCC3)n2)c1`, the growth inhibition was 100% (active).
With `O=C(Nc1cccc(-c2ccc(-c3nc4ccccc4[nH]3)cc2)c1)Nc1ccc(F)c(F)c1F` the growth inhibition was 100% (active).
With `O=C(Nc1ccccc1)N(Cc1cccc(-c2cccc(CNCCc3ccccc3)c2)c1)C1CCN(Cc2ccccc2)CC1` the growth inhibition was 100% (active).
In the case of `COc1ccc(CCN(Cc2cccs2)C(=O)c2cc3sccc3n2C)cc1OC`, the growth inhibition is reported as 94% (active).
In the case of `CN(C)c1ccc(-c2ccc(C(=O)NC3CCN(Cc4ccc5c(c4)OCCO5)CC3)s2)cc1`, the growth inhibition is reported as 100% (active).
With `Clc1ccc(CNc2ccnc(NCc3cccnc3N3CCCC3)n2)c(Cl)c1` the growth inhibition was 85% (active).
In the case of `CN1CCC(N2CCN(Cc3cccc(-c4ccc(-c5nc6ccccc6[nH]5)cc4)c3)CC2)CC1`, the growth inhibition is reported as 100% (active).
With `CCCCCn1c(Sc2ccc(C#N)c([N+](=O)[O-])c2)nnc1-c1cc(OC)cc(OC)c1` the growth inhibition was 93% (active).
For `CCN(CC)C(=O)c1cccc(/C=C/c2ccc(-c3c(C)[nH]c(C)c(Cl)c3=O)cc2)c1`, the growth inhibition was 96% (active).
In the case of `O=C(NC1CC1)c1cnc(N2CCC(c3ccccc3)CC2)c(Cl)c1`, the growth inhibition is reported as 94% (active).
In the case of `COc1ccc2nccc([C@@H](O)CN3CCC(NCc4cc5cccc(O)c5c(=O)[nH]4)CC3)c2c1`, the growth inhibition is reported as 99% (active).
For `Cc1nc(C)c(CC(=O)Nc2ccc(-c3cccc(-c4nc5ccc(C(F)(F)F)cc5[nH]4)c3)cc2)s1`, the growth inhibition was 86% (active).
For `COc1ccc(N2CCN(c3nc(Nc4ccc(NC(C)=O)cc4)nc(N4CCCC4)n3)CC2)cc1`, the growth inhibition was 91% (active).
With `Cc1csc(-c2nc(NCCc3c(C)noc3C)ncc2-c2ccsc2)n1` the growth inhibition was 90% (active).
For `CCOC(=O)c1cc(Cl)ccc1OCCCON1C(N)=NC(N)=NC1(C)C`, the growth inhibition was 94% (active).
For `CN(C)CCOc1cc(NC(=O)Nc2ccc(Cl)cc2C(F)(F)F)ccc1I`, the growth inhibition was 96% (active).
In the case of `CC(O)C1CCCCN1C(=O)c1cccc(-c2ccc(-c3nc4ccc(C(F)(F)F)cc4[nH]3)cc2)c1` (stereo not given), the growth inhibition is reported as 101% (active).
In the case of `Cc1cc(NC(=O)NCCN2CCC(NS(=O)(=O)c3ccc(Br)cc3)C2)c2ccccc2n1` (stereo not given), the growth inhibition is reported as 99% (active).
For `CN1CCN(CC(=O)Nc2cccc(-c3ccc(-c4nc5ccc(C(F)(F)F)cc5[nH]4)s3)c2)CC1`, the growth inhibition was 102% (active).
In the case of `O=C(NC1CCN(c2ccnc(Nc3ccc(F)cc3)n2)C1)c1cc2ccccc2s1` (stereo not given), the growth inhibition is reported as 99% (active).
In the case of `CC(CN)OCn1cnc2c(N)ncnc21` (stereo not given), the growth inhibition is reported as 95% (active).
In the case of `COc1ccc(Nc2nccc(N3CCC(NC(=O)c4cccc(C#N)c4)C3)n2)cc1` (stereo not given), the growth inhibition is reported as 92% (active).
For `CCc1cn2c3c(cc(C(=O)N[C@@H](Cc4ccccc4)[C@H](O)CN[C@@H](C)CC)cc13)N(C)S(=O)(=O)CC2`, the growth inhibition was 99% (active).
In the case of `COc1ccccc1-c1nc2nc(N)nc(N)c2nc1-c1ccccc1OC`, the growth inhibition is reported as 84% (active).
With `COc1cc(NC(=O)CCCCCCCCN2CCN(C)CC2)c2ncccc2c1` the growth inhibition was 82% (active).
For `CN(Cc1cccc(O)c1)C1CCN(c2cc(NC(=O)c3ccc(F)cc3)ccn2)C1` (stereo not given), the growth inhibition was 91% (active).
With `O=C(Nc1ccc(OC(F)(F)F)cc1)Nc1ccc([N+](=O)[O-])cc1` the growth inhibition was 100% (active).
For `CC(C)CNCc1ccc(-c2ccccc2CNC2CCN(Cc3ccccc3)CC2)cc1`, the growth inhibition was 101% (active).
In the case of `CN1CCN(CCCN(Cc2ccc(-c3cccc(CNCc4ccc5c(c4)OCO5)c3)cc2)C(=O)NCCc2ccccc2)CC1`, the growth inhibition is reported as 98% (active).
In the case of `COc1cc2cc(Cc3cnc(N)nc3N)ccc2c(OC)c1OC`, the growth inhibition is reported as 97% (active).
With `Cc1cc(N2CCC(NS(=O)(=O)c3ccc(F)cc3)CC2)nc(Nc2cccc(C#N)c2)n1` the growth inhibition was 97% (active).
